Experiments:
Assay in all cases: DAPPL (digital affinity profiling via proximity ligation, sequencing); 10 mM Tris-HCl pH 7.5, 50 mM NaCl, 1 mM DTT, 4% glycerol, room temperature, 30 min; GST-TFs on glutathione beads, 16-mer random dsDNA library, 0.1% formaldehyde crosslink after washing; high values mean tight binding
Conditions in all cases: protein: recombinant; tags: N-terminal GST; dsDNA, one strand shown
ELK1 = molecular target: T1, ELK1 (Homo sapiens, UniProt P19419 1-428)
T1 sequence: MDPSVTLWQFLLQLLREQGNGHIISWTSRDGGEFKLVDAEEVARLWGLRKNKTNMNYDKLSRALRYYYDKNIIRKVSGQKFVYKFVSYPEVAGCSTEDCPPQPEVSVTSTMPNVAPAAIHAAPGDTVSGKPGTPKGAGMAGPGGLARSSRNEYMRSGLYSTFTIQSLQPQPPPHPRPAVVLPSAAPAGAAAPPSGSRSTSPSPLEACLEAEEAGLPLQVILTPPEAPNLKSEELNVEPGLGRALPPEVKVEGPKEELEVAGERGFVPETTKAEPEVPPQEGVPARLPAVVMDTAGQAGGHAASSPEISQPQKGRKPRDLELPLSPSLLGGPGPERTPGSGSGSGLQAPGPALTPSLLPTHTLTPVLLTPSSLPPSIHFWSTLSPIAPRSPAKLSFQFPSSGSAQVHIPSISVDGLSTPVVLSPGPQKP
Procedure, shortened: (§1)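 Human transcription factors were made in yeast as GST fusions, captured on glutathione beads and barcoded with DNA. With a tag-only sample included, the pool was incubated with 200 nmole of a random double-stranded 16-mer DNA library in Tris/NaCl/DTT/glycerol buffer at room temperature for 30 min, then crosslinked with 0.1% formaldehyde after washing, ligated by proximity, amplified and sequenced. For binding signal, each hexamer's read frequency for a factor is divided by its frequency for the tag-only sample.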

GABPA = molecular target: T2, GABPA (Homo sapiens, UniProt Q06546 1-454)
T2 sequence: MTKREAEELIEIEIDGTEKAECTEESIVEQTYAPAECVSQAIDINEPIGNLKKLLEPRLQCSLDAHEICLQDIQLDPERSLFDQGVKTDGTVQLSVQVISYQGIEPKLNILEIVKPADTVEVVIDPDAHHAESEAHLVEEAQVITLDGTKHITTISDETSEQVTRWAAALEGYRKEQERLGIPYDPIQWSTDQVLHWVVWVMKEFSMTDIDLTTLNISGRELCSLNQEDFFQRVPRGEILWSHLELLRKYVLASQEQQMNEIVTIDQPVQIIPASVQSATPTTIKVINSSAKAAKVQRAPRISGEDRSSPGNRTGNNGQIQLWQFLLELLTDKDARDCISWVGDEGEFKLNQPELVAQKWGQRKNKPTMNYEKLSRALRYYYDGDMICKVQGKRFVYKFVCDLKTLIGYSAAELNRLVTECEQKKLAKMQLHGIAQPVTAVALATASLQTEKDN
Procedure, shortened: as §1

ELF1 = ELF1 (Homo sapiens, UniProt P32519 1-619)
Chain of ELF1 (P32519 whole entry): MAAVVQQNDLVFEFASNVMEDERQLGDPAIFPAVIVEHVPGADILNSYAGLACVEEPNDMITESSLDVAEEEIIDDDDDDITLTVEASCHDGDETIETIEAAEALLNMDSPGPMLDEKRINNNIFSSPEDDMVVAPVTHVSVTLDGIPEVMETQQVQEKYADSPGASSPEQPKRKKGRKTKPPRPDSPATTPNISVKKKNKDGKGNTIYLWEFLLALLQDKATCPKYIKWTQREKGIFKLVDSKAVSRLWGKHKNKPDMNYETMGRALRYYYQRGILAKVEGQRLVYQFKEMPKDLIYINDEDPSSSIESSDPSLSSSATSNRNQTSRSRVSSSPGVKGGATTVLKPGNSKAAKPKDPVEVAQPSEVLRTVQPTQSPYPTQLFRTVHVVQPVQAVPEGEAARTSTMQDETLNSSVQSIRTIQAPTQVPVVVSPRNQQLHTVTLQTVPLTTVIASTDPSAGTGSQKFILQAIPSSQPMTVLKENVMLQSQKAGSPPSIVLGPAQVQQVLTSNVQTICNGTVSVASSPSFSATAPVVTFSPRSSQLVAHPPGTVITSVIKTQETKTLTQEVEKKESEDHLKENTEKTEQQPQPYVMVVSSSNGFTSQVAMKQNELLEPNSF
Procedure, shortened: as §1

EHF = molecular target: T3, EHF (Homo sapiens, UniProt Q9NZC4 1-300)
T3 sequence: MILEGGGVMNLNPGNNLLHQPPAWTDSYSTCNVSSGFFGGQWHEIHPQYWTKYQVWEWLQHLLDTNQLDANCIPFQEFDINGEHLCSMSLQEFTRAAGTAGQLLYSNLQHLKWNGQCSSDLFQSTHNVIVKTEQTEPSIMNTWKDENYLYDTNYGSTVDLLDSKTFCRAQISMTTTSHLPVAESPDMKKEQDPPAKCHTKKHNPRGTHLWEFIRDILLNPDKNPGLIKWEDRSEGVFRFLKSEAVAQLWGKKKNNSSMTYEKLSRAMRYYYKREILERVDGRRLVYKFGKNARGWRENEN
Procedure, shortened: as §1

ELK3 = molecular target: T4, ELK3 (Homo sapiens, UniProt P41970 1-407)
T4 sequence: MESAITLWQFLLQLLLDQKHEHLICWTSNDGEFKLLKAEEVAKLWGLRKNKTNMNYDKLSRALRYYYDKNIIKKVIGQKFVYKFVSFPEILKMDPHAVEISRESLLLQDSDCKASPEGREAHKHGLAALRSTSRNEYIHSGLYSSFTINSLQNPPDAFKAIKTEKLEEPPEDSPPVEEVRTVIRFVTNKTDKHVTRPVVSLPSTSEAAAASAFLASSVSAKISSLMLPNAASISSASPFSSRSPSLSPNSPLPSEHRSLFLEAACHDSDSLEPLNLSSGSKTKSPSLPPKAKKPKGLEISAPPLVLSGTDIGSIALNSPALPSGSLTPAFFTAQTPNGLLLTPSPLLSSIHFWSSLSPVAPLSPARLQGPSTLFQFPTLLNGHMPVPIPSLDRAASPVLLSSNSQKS
Procedure, shortened: as §1

SPIC = molecular target: T5, SPIC (Homo sapiens, UniProt Q8N5J4 1-248)
T5 sequence: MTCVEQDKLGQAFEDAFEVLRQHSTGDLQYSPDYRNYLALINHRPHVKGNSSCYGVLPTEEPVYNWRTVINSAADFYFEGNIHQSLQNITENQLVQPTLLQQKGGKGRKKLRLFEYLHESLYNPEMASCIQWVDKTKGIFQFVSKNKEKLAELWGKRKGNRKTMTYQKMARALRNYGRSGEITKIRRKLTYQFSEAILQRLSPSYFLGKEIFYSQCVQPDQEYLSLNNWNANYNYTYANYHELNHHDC
Procedure, shortened: as §1

ELF4 = ELF4 (Homo sapiens, UniProt Q99607 1-663)
Chain of ELF4 (Q99607 whole entry): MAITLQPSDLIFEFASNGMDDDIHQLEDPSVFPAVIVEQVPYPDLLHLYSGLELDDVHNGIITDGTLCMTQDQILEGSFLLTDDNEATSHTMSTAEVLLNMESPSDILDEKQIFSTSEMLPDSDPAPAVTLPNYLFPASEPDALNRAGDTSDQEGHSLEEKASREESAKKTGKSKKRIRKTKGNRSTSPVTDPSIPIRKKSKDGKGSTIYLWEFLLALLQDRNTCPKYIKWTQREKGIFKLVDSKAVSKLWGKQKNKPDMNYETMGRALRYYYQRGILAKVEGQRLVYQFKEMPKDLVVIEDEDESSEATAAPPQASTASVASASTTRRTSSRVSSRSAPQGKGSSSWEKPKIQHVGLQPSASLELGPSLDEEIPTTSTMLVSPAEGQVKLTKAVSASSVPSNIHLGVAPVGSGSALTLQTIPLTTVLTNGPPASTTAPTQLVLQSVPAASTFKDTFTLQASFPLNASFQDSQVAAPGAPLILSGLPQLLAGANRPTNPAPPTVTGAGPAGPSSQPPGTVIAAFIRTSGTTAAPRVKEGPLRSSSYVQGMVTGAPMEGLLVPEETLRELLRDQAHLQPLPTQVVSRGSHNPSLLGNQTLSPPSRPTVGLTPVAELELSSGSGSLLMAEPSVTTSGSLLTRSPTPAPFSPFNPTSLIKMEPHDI
Procedure, shortened: as §1

ELK4 = molecular target: T6, ELK4 (Homo sapiens, UniProt P28324-2 1-405)
T6 sequence: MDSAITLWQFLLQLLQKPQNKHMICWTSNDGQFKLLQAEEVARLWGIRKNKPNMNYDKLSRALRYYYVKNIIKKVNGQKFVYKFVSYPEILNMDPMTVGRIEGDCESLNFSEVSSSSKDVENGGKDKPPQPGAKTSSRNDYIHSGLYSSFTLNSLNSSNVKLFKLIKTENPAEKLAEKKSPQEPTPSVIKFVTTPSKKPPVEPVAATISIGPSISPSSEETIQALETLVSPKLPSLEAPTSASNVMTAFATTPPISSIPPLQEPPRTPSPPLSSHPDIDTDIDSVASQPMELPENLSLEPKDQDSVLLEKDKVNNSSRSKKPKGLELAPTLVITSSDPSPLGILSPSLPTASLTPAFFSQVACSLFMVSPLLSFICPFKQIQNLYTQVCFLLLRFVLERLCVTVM
Procedure, shortened: as §1

ELF3 = molecular target: T7, ELF3 (Homo sapiens, UniProt P78545 1-371)
T7 sequence: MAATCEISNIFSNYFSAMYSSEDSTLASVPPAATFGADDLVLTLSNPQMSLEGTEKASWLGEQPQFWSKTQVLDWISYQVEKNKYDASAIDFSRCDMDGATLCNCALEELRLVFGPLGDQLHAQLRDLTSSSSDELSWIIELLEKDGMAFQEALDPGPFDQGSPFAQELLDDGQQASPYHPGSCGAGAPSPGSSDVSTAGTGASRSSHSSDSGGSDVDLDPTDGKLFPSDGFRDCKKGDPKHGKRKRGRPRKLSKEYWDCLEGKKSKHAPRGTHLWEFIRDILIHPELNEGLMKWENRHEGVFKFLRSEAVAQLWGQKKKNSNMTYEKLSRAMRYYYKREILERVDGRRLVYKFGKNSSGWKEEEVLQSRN
Procedure, shortened: as §1

ETV3L = molecular target: T8, ETV3L (Homo sapiens, UniProt Q6ZN32 1-361)
T8 sequence: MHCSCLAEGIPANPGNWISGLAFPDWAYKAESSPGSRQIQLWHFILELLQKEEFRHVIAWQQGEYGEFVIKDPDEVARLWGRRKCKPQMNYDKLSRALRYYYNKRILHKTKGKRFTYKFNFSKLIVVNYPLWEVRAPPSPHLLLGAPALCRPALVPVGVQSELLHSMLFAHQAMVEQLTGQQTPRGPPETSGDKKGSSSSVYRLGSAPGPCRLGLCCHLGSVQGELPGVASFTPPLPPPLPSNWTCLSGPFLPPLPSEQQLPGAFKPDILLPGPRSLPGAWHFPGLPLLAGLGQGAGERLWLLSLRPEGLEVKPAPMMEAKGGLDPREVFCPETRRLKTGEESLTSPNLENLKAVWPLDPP
Procedure, shortened: as §1

ETS2 = molecular target: T9, ETS2 (Homo sapiens, UniProt P15036 1-469)
T9 sequence: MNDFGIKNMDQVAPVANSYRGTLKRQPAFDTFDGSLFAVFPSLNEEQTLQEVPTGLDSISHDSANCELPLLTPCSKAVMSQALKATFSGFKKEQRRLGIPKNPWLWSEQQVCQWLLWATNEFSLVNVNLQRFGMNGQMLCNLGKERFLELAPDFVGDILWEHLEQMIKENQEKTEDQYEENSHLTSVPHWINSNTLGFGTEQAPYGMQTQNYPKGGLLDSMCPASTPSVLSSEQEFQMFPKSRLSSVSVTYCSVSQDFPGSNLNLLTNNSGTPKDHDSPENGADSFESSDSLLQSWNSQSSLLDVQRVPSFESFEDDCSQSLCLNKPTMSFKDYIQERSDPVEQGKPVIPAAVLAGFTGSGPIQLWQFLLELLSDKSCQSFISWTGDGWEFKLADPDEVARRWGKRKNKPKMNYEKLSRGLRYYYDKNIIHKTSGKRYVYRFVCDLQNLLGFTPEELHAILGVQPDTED
Procedure, shortened: as §1

SPDEF = molecular target: T10, SPDEF (Homo sapiens, UniProt O95238 1-335)
T10 sequence: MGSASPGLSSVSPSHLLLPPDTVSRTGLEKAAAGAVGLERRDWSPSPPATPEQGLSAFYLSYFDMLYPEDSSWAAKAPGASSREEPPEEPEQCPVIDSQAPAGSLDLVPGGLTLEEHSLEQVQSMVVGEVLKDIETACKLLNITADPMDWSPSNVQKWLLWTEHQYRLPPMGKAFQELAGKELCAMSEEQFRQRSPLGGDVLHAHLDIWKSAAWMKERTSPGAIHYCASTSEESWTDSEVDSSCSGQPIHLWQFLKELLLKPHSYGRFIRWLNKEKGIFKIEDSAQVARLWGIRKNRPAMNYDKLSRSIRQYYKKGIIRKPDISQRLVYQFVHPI
Procedure, shortened: as §1

ETV7 = molecular target: T11, ETV7 (Homo sapiens, UniProt Q9Y603 1-341)
T11 sequence: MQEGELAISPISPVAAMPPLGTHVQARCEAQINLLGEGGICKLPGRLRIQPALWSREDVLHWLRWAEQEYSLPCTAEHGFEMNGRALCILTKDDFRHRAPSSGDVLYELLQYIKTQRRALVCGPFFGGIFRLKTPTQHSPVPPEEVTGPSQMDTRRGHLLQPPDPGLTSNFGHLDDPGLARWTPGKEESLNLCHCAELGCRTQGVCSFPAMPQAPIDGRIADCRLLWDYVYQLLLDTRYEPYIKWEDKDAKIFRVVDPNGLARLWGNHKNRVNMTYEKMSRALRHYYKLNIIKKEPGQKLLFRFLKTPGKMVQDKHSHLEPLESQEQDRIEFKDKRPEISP
Procedure, shortened: as §1

ETV3 = molecular target: T12, ETV3 (Homo sapiens, UniProt P41162-2 1-143)
T12 sequence: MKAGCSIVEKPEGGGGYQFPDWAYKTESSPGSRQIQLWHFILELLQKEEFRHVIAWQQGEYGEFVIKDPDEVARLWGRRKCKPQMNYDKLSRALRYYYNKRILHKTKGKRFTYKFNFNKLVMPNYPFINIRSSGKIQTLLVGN
Procedure, shortened: as §1

ETV6 = ETV6 (Homo sapiens, UniProt P41212 1-452)
Chain of ETV6 (P41212 whole entry): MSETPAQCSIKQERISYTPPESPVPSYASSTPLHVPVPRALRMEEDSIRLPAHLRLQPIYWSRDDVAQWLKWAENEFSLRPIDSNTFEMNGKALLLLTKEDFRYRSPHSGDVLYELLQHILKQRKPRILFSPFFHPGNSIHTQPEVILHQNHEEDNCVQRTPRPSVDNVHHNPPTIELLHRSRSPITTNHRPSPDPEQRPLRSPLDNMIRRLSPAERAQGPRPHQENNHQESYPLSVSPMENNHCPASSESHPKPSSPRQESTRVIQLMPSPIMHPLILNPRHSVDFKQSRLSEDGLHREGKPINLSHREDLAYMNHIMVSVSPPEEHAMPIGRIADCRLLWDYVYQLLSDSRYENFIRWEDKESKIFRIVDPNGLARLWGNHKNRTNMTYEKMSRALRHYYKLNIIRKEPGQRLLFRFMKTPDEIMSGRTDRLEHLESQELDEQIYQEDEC
Procedure, shortened: as §1

Row | Sequence | binding signal (ELK1) | binding signal (GABPA) | binding signal (ELF1) | binding signal (EHF) | binding signal (ELK3) | binding signal (SPIC) | binding signal (ELF4) | binding signal (ELK4) | binding signal (ELF3) | binding signal (ETV3L) | binding signal (ETS2) | binding signal (SPDEF) | binding signal (ETV7) | binding signal (ETV3) | binding signal (ETV6)
1 | ATAAGT | 1.05 fold enrichment (6-mer frequency, TF over GST control) | 1.07 fold enrichment (6-mer frequency, TF over GST control) | 1.08 fold enrichment (6-mer frequency, TF over GST control) | 1.04 fold enrichment (6-mer frequency, TF over GST control) | 1.09 fold enrichment (6-mer frequency, TF over GST control) | 1.02 fold enrichment (6-mer frequency, TF over GST control) | 1.1 fold enrichment (6-mer frequency, TF over GST control) | 1.06 fold enrichment (6-mer frequency, TF over GST control) | 1.09 fold enrichment (6-mer frequency, TF over GST control) | 1.05 fold enrichment (6-mer frequency, TF over GST control) | 1.06 fold enrichment (6-mer frequency, TF over GST control) | 1.05 fold enrichment (6-mer frequency, TF over GST control) | 1.05 fold enrichment (6-mer frequency, TF over GST control) | 1.03 fold enrichment (6-mer frequency, TF over GST control) | 1.06 fold enrichment (6-mer frequency, TF over GST control)
2 | GTAAGC |  |  |  |  |  | 1.01 fold enrichment (6-mer frequency, TF over GST control) |  |  |  |  |  |  |  |  | 
